Compounds with a hit are over-represented: about 15% of the library has one in this group of screens.
VP16 counter: VP16 counterscreen qHTS for inhibitors of ROR gamma transcriptional activity | Drosophila S2 Gal4-VP16 UAS-luciferase, luminescence, 20 h | Potency, µM (series often up to 53.6 µM), hits mostly inhibitors | hit rate 3.5% among 310,000 | AID 2546, 2010;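 further: Gal4-VP16 expression switched on by copper sulfate through the metallothionein promoter; nearly all actives have a fitted effect of over 50% in size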
TDP1 cell CPT: qHTS for Inhibitors of human tyrosyl-DNA phosphodiesterase 1 (TDP1): qHTS in cells in presence of CPT; chicken DT40 Tdp1-/-;hTDP1 cells + 20 nM CPT, ATP luminescence, 48 h; Potency, µM (top dose mostly 46.2 µM), usual class: inhibitors; hit rate 12% among 420,000; further: nearly all actives have a fitted effect of over 55% in size
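Chicken DT40 Tdp1-/- cells stably complemented with human TDP1 were seeded at 400 cells/well in medium containing 20 nM camptothecin, exposed to pin-transferred compounds, and grown at 37 °C for at least 48 hr. Viability was read as ATP luminescence.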
RORg inh: qHTS for inhibitors of ROR gamma transcriptional activity; Drosophila S2 Gal4-RORgamma UAS-luciferase reporter, 20 h; hit rate 5.4% among 310,000; Potency, µM (titrated, usually from 53.6 µM), most hits filed as inhibitors; further: nearly all actives have a fitted effect of over 60% in size
Target sequence (P51450 whole entry, looked up, the tested form may be a part): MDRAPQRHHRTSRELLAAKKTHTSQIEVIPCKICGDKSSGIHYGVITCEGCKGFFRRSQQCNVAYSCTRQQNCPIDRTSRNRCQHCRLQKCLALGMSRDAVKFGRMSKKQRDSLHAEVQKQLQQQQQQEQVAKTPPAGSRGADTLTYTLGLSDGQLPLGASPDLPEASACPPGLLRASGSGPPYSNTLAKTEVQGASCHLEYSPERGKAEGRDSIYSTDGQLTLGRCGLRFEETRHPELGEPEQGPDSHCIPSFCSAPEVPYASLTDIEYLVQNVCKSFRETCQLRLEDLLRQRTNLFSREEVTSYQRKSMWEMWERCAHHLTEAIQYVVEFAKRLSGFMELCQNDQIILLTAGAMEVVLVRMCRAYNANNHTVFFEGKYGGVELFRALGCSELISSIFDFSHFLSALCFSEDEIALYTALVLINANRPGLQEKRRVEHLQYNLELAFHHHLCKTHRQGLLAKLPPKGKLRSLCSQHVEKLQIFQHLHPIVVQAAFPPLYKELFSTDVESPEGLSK
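Stable Schneider cell line, Gal4 DNA-binding domain fused to ROR gamma, UAS-luciferase. Cmpd 1 hr RT → CuSO4 700 uM final → 20 hr RT → luciferase reagent 10 min → luminescence.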
ELG1 repair inh: qHTS screen for small molecules that inhibit ELG1-dependent DNA repair in human embryonic kidney (HEK293T) cells expressing luciferase-tagged ELG1; hit rate 2.3% among 330,000; Potency, µM (top dose mostly 46.1 µM), most hits filed as inhibitors; AID 504467, 2011; HEK293T ELG1-luciferase reporter, luminescence, 16 h; DNA damage induced by 5-fluorouridine; further: nearly all actives have a fitted effect of over 55% in size
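Step one: seed 2,000 cells per well. Step two: pin-transfer compound or DMSO alongside 5-fluorouridine. Step three: incubate 16 hr, 37 °C, 5% CO2. Step four: add ONE-Glo, wait 30 min, read luminescence.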
ALOX12 inh: Primary qHTS assay for inhibitors of human arachidonate 12S-lipoxygenase (ALOX12): Round 2. purified 12hLO, xylenol orange hydroperoxide absorbance. Potency, µM (top dose mostly 108 µM), actives largely listed as inhibitors. hit rate 1.1% among 580,000. AID 1671190, 2021
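Hydroperoxide product was detected by ferrous iron/xylenol orange as the 573 to 405 nm absorbance ratio. Arachidonic acid at 40 uM (final) was turned over for 30 min at room temperature by 150 nM human 12hLO, pH 7.0 Hepes buffer, after 15 min compound preincubation.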
TDP1 cell noCPT: qHTS for Inhibitors of human tyrosyl-DNA phosphodiesterase 1 (TDP1): qHTS in cells in absence of CPT | DT40 Tdp1-/- hTDP1 cells, no CPT, ATP luminescence, 48 h | Potency, µM (series often up to 46.2 µM), hits mostly inhibitors | hit rate 15% among 420,000; further: nearly all actives have a fitted effect of over 55% in size
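DT40 Tdp1-/-;hTDP1 cells, no CPT (DMSO vehicle only), 400 cells/well; compounds pin-transferred; ≥48 hr, 37 °C; CellTiter-Glo 30 min RT dark, luminescence read.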
Hits are given with their value; 0 = inactive; ? = inconclusive; - = no result shown; [ ] = another dose, or the depositor's remark. The call rests on the fitted dose curve; in most records, active means well fitted curve in the direction sought with a large enough effect; inconclusive means small, poorly fitted or top-dose-only effect, or another doubt; inactive means no such curve, though single readings can be large; an effect the other way counts as inactive or inconclusive.

SMILES | VP16 counter | TDP1 cell CPT | RORg inh | ELG1 repair inh | ALOX12 inh | TDP1 cell noCPT
CCCc1cc(-c2nc(N)ncc2-c2ccc3c(c2)OCCCO3)c(O)cc1OC | ? | ? | 0 | ? | 0 | 26µM
COc1ccc(-n2nc(C(=O)NCC(=O)NCCC3=CCCCC3)c3ccccc3c2=O)cc1OC | 0 | 0 | 0 | 9.2µM | 0 | 18µM
C=C(C)COc1ccc2c(=O)c(-c3ccccc3OC)coc2c1 | - | - | - | - | 0 | -
CCOCc1nc(C2CCCN(C(=O)c3ccco3)C2)no1 (stereo not drawn) | - | - | - | - | 0 | -
COc1cc(Cl)c(C)cc1NC(=O)CSc1cc(Cl)ccc1Cl | 0 | ? | 0 | 0 | ? | 23µM
Cn1ccc(C(=O)N2CCC(c3nnc4n3C(C(=O)NCc3ccc(F)cc3)CC4)CC2)n1 (stereo not drawn) | - | - | - | - | 0[6.33 µM] | -
CN(c1ccccc1)S(=O)(=O)c1ccc(Cl)c(C(=O)Nc2nn[nH]n2)c1 | 0 | 0 | 0 | 0 | ? | 0
COc1ccc(/C=N/NC(=O)c2cc3c(ccc4ccccc43)o2)cc1OC | 0 | ? | 0 | ? | 0 | ?
CC(=O)CSc1nc2ccc(Nc3nc(N4CCOCC4)nc(N4CCOCC4)n3)cc2s1 | 0 | ? | 0 | ? | 0 | ?
COc1ccc(N2CCN(C(=O)CNC(=O)c3nn(-c4ccc(OC)cc4)c(=O)c4ccccc34)CC2)cc1 | 0 | ? | 0 | 0 | 0 | 18µM
CC(NC(=O)CN(C)CC(=O)Nc1ccc(F)c(F)c1F)c1ccccc1 (stereo not drawn) | 0 | ? | 0 | 0 | 0 | 0
COc1cc(OC)cc(C(=O)Nc2cccc(NC(=O)c3ccccc3)c2)c1 | 0 | 0 | 0 | 16µM | 0 | ?
COc1cccc(-c2cc(C(=O)N3CCN(c4ncccn4)CC3)c3ccccc3n2)c1 | 0 | ? | ? | ? | ? | 23µM
C[N+](C)(C)CC(=O)N/N=C/c1c2ccccc2cc2ccccc12 | 0 | 0 | 0 | 0 | ? | 0
CN=C1S/C(=C/c2cn(CC(=O)OC)c3ccccc23)C(=O)N1C | 0 | 0 | 0 | 0 | 28.2µM | ?
CN(C(=O)COC(=O)c1ccccc1Nc1ccccc1)c1c(N)n(Cc2ccccc2)c(=O)[nH]c1=O | - | ? | - | 0 | ? | 16µM
COc1ccc2cnn(CC(=O)Nc3ccc(F)cc3F)c(=O)c2c1OC | - | - | - | - | 0 | -
Cc1ccc(NC(=S)N/N=C/c2ccc([N+](=O)[O-])s2)cc1 | 16µM | ? | 7.1µM | 0 | ? | ?
COc1c(C)cccc1C(=O)Nc1ccc(-c2nc3ccccc3s2)c(Cl)c1 | - | ? | - | - | 0 | 12µM
O=C(NC1CCCCC1)C1CN(S(=O)(=O)c2ccccc2Cl)CC12CCOCC2 (stereo not drawn) | - | - | - | - | 0 | -
N#Cc1ccccc1COC(=O)C1(c2ccccc2)CC1 | - | - | - | - | 0 | -
COc1ccc(CNC(=O)CC(c2ccc(OC)cc2)N2Cc3ccccc3C2=O)cc1 (stereo not drawn) | - | ? | - | - | 0 | 16µM
O=C1c2ccccc2CCC1CNCCc1ccc(O)cc1 (stereo not drawn) | - | 0 | - | - | 0 | 21µM
O=C(Nc1nnc(CCc2ccccc2)s1)c1cccc(F)c1 | 0 | 0 | 17.8µM | ? | 0 | 0
CNC(=O)C1CCN(S(=O)(=O)c2c(C)noc2/C=C/c2ccc(OC)cc2)CC1 | 0 | 0 | 0 | ? | 0 | 0
SMILES | VP16 counter | TDP1 cell CPT | RORg inh | ELG1 repair inh | ALOX12 inh | TDP1 cell noCPT
CC1=C(c2ccc(C(C)C)cc2)S(=O)(=O)N=C1N1CCN(c2ccc(F)cc2)CC1 | - | 20.6µM | - | - | ? | 10.3µM
CCCCC[C@H](C)N1C[C@@H](COCc2ccccc2)Oc2cc(N3CCC[C@H]3COC)ccc2S1(=O)=O | - | ? | - | - | ? | 18µM
CCCc1ccc2oc(C(=O)NCCc3nncn3CC)c(C)c2c1 | - | - | - | - | 0 | -
Cc1ccc(S(=O)(=O)N(C)C[C@H]2Oc3cc(C#Cc4ccccc4)ccc3S(=O)(=O)N([C@H](C)CO)C[C@@H]2C)cc1 | - | 10µM | - | - | 0 | 9.2µM
Cc1cc2ccccc2n1CC(=O)N1CCN(CC(=O)N2CCCC2)CC1 | - | - | - | - | 0 | -
Fc1ccc(-c2csc(=Nc3cccc(C(F)(F)F)c3)n2Cc2ccc3c(c2)OCO3)cc1 | - | 13µM | - | - | ? | 13µM
CCCC12CN3CC(CCC)(CN(C1)C3c1ccccc1)C2=O (stereo not drawn) | - | 4.1µM | - | - | ? | ?
COc1cc(OC)cc(C(=O)NCCCCNC(=O)c2cc(OC)cc(OC)c2)c1 | - | 0 | - | - | ? | 0
COc1ccc(NC(=O)C(C)Sc2ncnc3nc[nH]c23)cc1OC (stereo not drawn) | - | - | - | - | 0 | -
O=C(NC(NC(=S)Nc1c(Cl)cccc1Cl)C(Cl)(Cl)Cl)c1cccc([N+](=O)[O-])c1 (stereo not drawn) | 8.9µM | 21µM | ? | ? | ? | 12µM
CCN1CCCC1CNC(=O)c1c(C)nn(-c2ccc(F)cc2)c1-n1cccc1 (stereo not drawn) | - | - | - | - | 0 | -
COc1cccc(Nc2ncnc3ccccc23)c1 | 0 | ? | ? | ? | 0 | ?
CCc1ccc(NC(=O)C2CCN(c3cc(C(F)(F)F)ncn3)CC2)cc1 | - | - | - | - | 0 | -
CC(Nc1nc(-c2cccnc2)nc2ccccc12)c1ccc(F)cc1 (stereo not drawn) | 0 | 25.9µM | 0 | ? | 0 | 18.4µM
CCCCc1nc2ccccc2c(N)c1CCC (tested in a mixture with another compound) | 0 | ? | 0 | ? | 0 | 18µM
CC(C)n1nc(C(=O)OC/C(O)=C(\C#N)c2nc3ccccc3[nH]2)c2ccccc2c1=O | - | - | - | - | 0 | -
CC1CC(CCC(=O)NC(=S)Nc2ccc(Cl)cn2)C(=O)O1 (stereo not drawn) | 0 | 0 | 11µM | 0 | 0 | 0
O=C(Nc1ccc(OC(F)(F)F)cc1)C(NS(=O)(=O)c1cccc2nsnc12)c1ccccc1 (stereo not drawn) | - | 16.4µM | - | - | 0 | ?
O=C(c1ccc(C(F)(F)F)cc1)N1CCC(=O)N([C@H](COCc2ccc(C(F)(F)F)cc2)Cc2ccccc2)CC1 | 0 | 23.1µM | ? | - | ? | ?
CCOc1cc(N2CCOCC2)c(OCC)cc1NC(=O)c1c(-c2ccccc2Cl)noc1C | 0 | 10.3µM | 0 | ? | 0 | 7.31µM
CC(NS(=O)(=O)Cc1ccccc1)C(=O)O (stereo not drawn) | - | - | - | - | 0 | -
Cc1cc(-c2ccc(S(=O)(=O)N3CCN(C)CC3)s2)on1 | 0 | 0 | 0 | 0 | 0 | 0

From PubChem BioAssay
